# High-throughput results deposited in PubChem by several laboratories.
# Sampled rows, rich in hits. Any-hit rate of the full collection: about 4.7%.
# SKKanGAS inh: inhibitors of SKKanGAS S. pyogenes growth in kanamycin (SK-promoter or general growth effect). BacTiter-Glo, 6 h. inhibition, % at 7.5 µM. 300,000 tested, 1.3% active;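 active = mean replicate score, as percent of positive control median, at least 50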;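 also: strain carries kanamycin resistance gene driven by streptokinase promoter and grows in 40 µg/ml kanamycin; loss of luminescence reflects streptokinase promoter inhibition or plain growth inhibition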
# tim10-1 inh: growth inhibitors of tim10-1 mutant yeast | AID 463190 | 330,000 tested, 2.2% active | S. cerevisiae tim10-1 ts strain growth, BacTiter-Glo, 24 h | inhibition, % at 20 µM;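 active = inhibition of at least 40%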;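 also: mutant grown at 25 °C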
# tim23-1 inh: growth inhibitors of tim23-1 mutant yeast; 330,000 tested, 1.3% active; S. cerevisiae tim23-1 growth, BacTiter-Glo luminescence, 24 h; AID 463212; inhibition, % at 20 µM;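 active = growth inhibition of the mutant yeast at or above 50%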;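 also: temperature-sensitive mutant grown at 25 °C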
# EBI2 antag: blocks human EBI2 receptor beta-arrestin signaling. EBI2 beta-arrestin recruitment, luminescence, 7a,25-OHC stimulated. AID 651636. P32249. 360,000 tested, 0.81% active. inhibition, % at 5 µM; in the data active = inhibition above about 38%;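 also: enzyme fragment complementation signal reports receptor beta-arrestin coupling in cells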
# Target sequence (P32249 whole entry, looked up, the tested form may be a part): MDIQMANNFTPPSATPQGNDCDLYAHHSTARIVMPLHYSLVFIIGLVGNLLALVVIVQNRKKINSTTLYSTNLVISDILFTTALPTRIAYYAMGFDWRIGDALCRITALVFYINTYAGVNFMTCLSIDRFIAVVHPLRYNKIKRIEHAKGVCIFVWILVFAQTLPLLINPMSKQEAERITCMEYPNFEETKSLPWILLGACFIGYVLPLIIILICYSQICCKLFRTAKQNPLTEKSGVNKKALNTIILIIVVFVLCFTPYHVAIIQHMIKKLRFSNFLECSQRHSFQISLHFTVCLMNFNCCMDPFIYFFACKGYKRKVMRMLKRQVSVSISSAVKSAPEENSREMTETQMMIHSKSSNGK
# PfHsp90 yeast 2: growth inhibition of yeast expressing Plasmodium Hsp90 | S. cerevisiae expressing PfHsp90, BacTiter-Glo ATP, 48 h; yeast lacking PDR1 and PDR3 efflux regulators | 310,000 tested, 0.32% active | inhibition, % at 9.4 µM;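 active = every replicate shows inhibition above about 80%, whatever the replicate mean, limit read from the data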
# TIM10 inh: inhibits growth of TIM10 yeast strain; S. cerevisiae TIM10 strain growth, BacTiter-Glo luminescence, 24 h; inhibition, % at 10 µM; 330,000 tested, 1.4% active;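 active = inhibition of 40% or more at the single tested concentration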;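 also: wild-type TIM10 isogenic control strain grown at permissive 25 °C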
# Numbers stand for hits; – = inactive; · = not tested or not shown.
SMILES,SKKanGAS inh,tim10-1 inh,tim23-1 inh,EBI2 antag,PfHsp90 yeast 2,TIM10 inh
COC(=O)c1ccc(OCc2nn[nH]n2)cc1,–,–,–,–,–,–
O=C(OCc1ccccc1)c1cccc(-c2nnn(Cc3ccccc3)n2)c1,54.6,–,–,–,–,–
COc1cc2nc(=S)n3[nH]c(COc4ccccc4C)nc3c2cc1OC,64,–,–,–,–,–
COc1ccc(NS(=O)(=O)c2ccc3ccccc3c2)c2ncccc12,94,–,–,–,–,–
Cc1ccc(C)c(OCc2nc3ccc(S(=O)(=O)Nc4c(C)n(C)n(-c5ccccc5)c4=O)cc3[nH]2)c1,–,–,–,–,–,–
COc1ccccc1N=c1oc2cc(O)ccc2cc1C(=O)NCC1CCCO1 (stereo not drawn),–,–,–,–,·,–
COc1ccc(C(=O)Nc2cc(OC)cc(OC)c2)cc1,–,–,–,–,–,–
CC(C)(O)c1[nH]c2cc(F)ccc2c1C(C)(C)O,90,·,·,–,–,·
O=C1CN(C(=O)CNC(=O)c2ccccc2Cl)c2ccccc2N1,–,–,–,–,–,–
CC(C)(C)c1ccc(NC(=O)COC(=O)c2ccc([N+](=O)[O-])s2)cc1,·,·,·,–,109,·
Cc1c(O)cnc2nn(-c3ccccc3)c(=N)n12,·,·,·,–,·,·
CC(/C=C/c1ccc(N(C)C)cc1)=N/N=C1/NC(=O)CC(C(=O)Nc2ccc(Cl)cc2)S1 (stereo not drawn),95,–,–,–,–,–
COc1cccc2sc(Nc3nnc(-c4ccccc4Cl)o3)nc12,91,–,–,–,–,–
COCCNC(=O)c1c[nH]c2ccc(S(=O)(=O)N(C)c3ccc(C)c(C)c3)cc2c1=O,–,–,–,–,–,–
COc1ccccc1NC(=S)N=Nc1c(O)[nH]c2ccc(Br)cc12,93,–,–,–,–,–
CC(=O)NC[C@H]1CN(c2ccc(N3CCOCC3)c(F)c2)C(=O)O1,107,–,–,·,·,–
CCCCNC(=O)CSc1nc2ccc(Nc3nc(N4CCOCC4)nc(N4CCOCC4)n3)cc2s1,–,–,–,–,–,–
C#CC(=O)CC1(CN(Cc2ccccc2)C(=O)OC(C)(C)C)CCCCC1,·,·,·,–,–,·
CO[C@@H]1CN(C)C(=O)c2cc(NC(=O)NC3CCCCC3)ccc2OC[C@@H](C)N(CC2CCOCC2)C[C@@H]1C,·,·,·,–,·,·
COc1ccccc1C(=O)Nc1nnc(S(=O)(=O)N2CCCCCC2)s1,–,–,–,–,–,–
O=C(NNc1c2ccccc2nc2ccccc12)c1ccc(Cl)cc1,–,–,–,–,–,–
CCOc1ncccc1C(=O)N(C)CC(=O)Nc1ccccc1SC,–,–,–,–,–,–
Cc1ccc(NC(=O)CN2C(=O)S/C(=C\c3ccc(-c4cccc(C(=O)O)c4C)o3)C2=O)cc1,53.4,–,–,·,·,–
c1ccc(C(c2nnnn2Cc2ccco2)N2CCN(c3nc4ccccc4s3)CC2)cc1 (stereo not drawn),–,–,–,35.5,–,–
Cc1cccc(OCCn2c(-c3ccco3)nc3ccccc32)c1,–,–,–,–,–,–
SMILES,SKKanGAS inh,tim10-1 inh,tim23-1 inh,EBI2 antag,PfHsp90 yeast 2,TIM10 inh
CC(=O)NS(=O)(=O)c1ccc(NC(=O)[C@@H]2CCCN2S(=O)(=O)c2ccc(Cl)cc2)cc1,·,–,–,–,–,–
CCn1c(SCC(=O)NNC(=O)c2ccc(C)cc2)nnc1-c1ccncc1,–,–,–,–,–,–
CCN=c1scc(-c2ccc3c(c2)NC(=O)CO3)n1N=C1CCCC1,–,–,–,–,–,–
Cn1c(=O)[nH]c(=O)c2c1nc(N)n2Cc1ccccc1,–,–,–,–,–,–
O=S(=O)(Nc1nc2ccccc2nc1Cl)c1ccccc1,–,–,–,–,–,–
COc1ccc(/C=C/C(=O)NC(=S)NNC(=O)c2ccco2)cc1,77.7,–,–,–,–,–
OCC1(CCOc2ccccc2)CCN(Cc2nc3ccc(F)cc3[nH]2)CC1,–,–,–,–,–,–
NC1CCN(c2nc3c(cc2F)c(=O)c(C(=O)O)cn3-c2ccc(F)cc2F)C1 (stereo not drawn),103.3,–,–,–,–,–
Clc1ccc(SCc2cc(Cl)nc(-c3ccccc3)n2)cc1,67,–,–,–,–,–
CCN(CC)c1ccc(/C=N\NC(N)=O)cc1,–,–,–,–,–,–
CCOc1cc(C)c(C(C)C)cc1S(=O)(=O)NCc1ccccn1,–,–,–,–,·,–
Cc1c(NC(=O)Nc2ccc(F)cc2F)c(=O)n(-c2ccccc2)n1C,–,–,–,–,–,–
COc1ccc(NC(=O)c2c[nH]n3c(=O)cc(C4CCN(C(=O)OC(C)(C)C)CC4)nc23)cc1Cl,52.2,–,–,–,–,–
O=C1/C(=C/c2ccc(N3CCOCC3)o2)SC(=Nc2ccccc2)N1CCc1c[nH]c2ccccc12,–,–,–,83,142,–
COc1ccc(/C=N/NC(=O)c2cc3c(OC)ccc(OC)c3[nH]2)cc1O,–,–,–,–,–,–
COC(=O)c1sc(-c2ccccc2)cc1NC(=O)C1CC1,–,–,–,–,–,–
O=C(NC1=NCCS1)c1cc(-c2ccccc2)nn1-c1ccccc1,51,–,–,–,·,–
C/C(=N\NC(=S)Nc1c(C)cccc1C)c1ccc(O)cc1,–,–,–,–,–,–
O=C(CN1c2ccccc2Sc2ccccc21)NNC(=O)Nc1ccc(Cl)c(Cl)c1,57,–,–,–,–,–
Cc1ccc2[nH]c(O)c(N=Nc3nc4ccccc4s3)c2c1,108.1,–,–,–,–,–
NC(=O)c1cc(C(=O)Cc2ccccc2)c[nH]1,92,–,–,–,–,–
Cc1onc(-c2ccccc2)c1C(=O)NNC(=S)NC(=O)/C=C/c1ccccc1,51,–,–,–,–,–
CCCc1cc(=O)oc2c(C)c(OCC(=O)NCCCN3CCOCC3)ccc12,–,–,–,–,–,–
Cc1cccc(Nc2nnc(-c3ccc(N4CCOCC4)c([N+](=O)[O-])c3)c3ccccc23)c1,59,–,–,–,–,–
O=S(=O)(/N=C/c1c(O)ccc2ccccc12)c1cccs1,–,–,–,·,·,–
SMILES,SKKanGAS inh,tim10-1 inh,tim23-1 inh,EBI2 antag,PfHsp90 yeast 2,TIM10 inh
c1cncc(CN2CCN(c3cc(-c4cnc5ccccc5c4)nc4ccnn34)CC2)c1,·,·,·,–,·,·
CNC(=O)C[C@@H]1C(=O)N(c2ccc(Br)cc2)CC1(C)C,·,·,·,–,·,·
O=C(Cc1ccc(Br)cc1)Nc1nc2ccccc2[nH]1,57,–,–,–,–,–
O=c1c2ccccc2oc2cc(-c3ccc4[nH]ccc4c3)ccc12,57.2,–,–,–,–,–
O=S(=O)(Nc1nc2ccccc2nc1Nc1cccc(S(=O)(=O)N2CCCCC2)c1)c1ccccc1,64,–,–,–,–,–
COc1cc(OC)cc(-c2c(C#Cc3ccsc3)c3cc(-c4cc(OC)c(OC)c(OC)c4)ccc3n2C)c1,·,–,–,–,–,–
CCN1/C(=C/C=C/C=C/C=C/c2sc3ccccc3[n+]2CC)Sc2ccccc21,–,–,–,–,–,–
O=C1NC[C@H](CCCCN2CCN(Cc3ccccc3)C(=O)C2=O)N(CC2CCCCC2)C1=O,·,·,·,–,·,·
Nc1ccc(C#Cc2ccc3oc4ccccc4c(=O)c3c2)cc1,96.6,–,–,–,–,–
CN(C)/C=C1\SC(=S)N(c2ccc(Br)cc2)C1=O,54,–,–,–,–,–
COc1ccc2nc(N/C(N)=N/C(=S)Nc3c(C)cccc3C)nc(C)c2c1,51,–,–,–,–,–
